Inconclusive results are not listed. A call without a number means that no potency is given here. Active and inactive are the calls of the source. Calls come from the whole dose curve.
Experiments:
[1] = target: Acetylcholinesterase (Homo sapiens) (UniProt P22303); test: Acetylcholinesterase (AChE) small molecule antagonists: colormetric cell-based qHTS assay (AID 1347395); note: nearly all actives have a fitted effect of over 30% in size
Summary of the method: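 Cells (SH-SY5Y, 2,000 per well) are seeded and left overnight at 37 C. Compound is added for 30 min, then DTNB and acetylthiocholine for a further 90 min at 37 C before absorbance-based thiocholine detection.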

[2] = target: Acetylcholinesterase (Homo sapiens) (UniProt P22303); test: Acetylcholinesterase (AChE) small molecule antagonists: enzyme-based qHTS assay (AID 1347397); conditions: Potency: AChE enzyme activity inhibition; outcome: AChE enzyme activity inhibition; note: nearly all actives have a fitted effect of over 55% in size
Summary of the method: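 Enzyme inhibition was scored from DTNB-detected thiocholine formed by recombinant human AChE acting on acetylthiocholine. The 30 min compound preincubation and 10 min substrate reaction were both run at room temperature, with DMSO as vehicle control.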

[3] = target: Acetylcholinesterase (Homo sapiens) (UniProt P22303); test: Acetylcholinesterase (AChE) small molecule antagonists: fluorescence cell-based qHTS assay (AID 1347398); conditions: Potency: AChE activity; outcome: AChE activity; note: nearly all actives have a fitted effect of over 50% in size
Summary of the method: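 Endogenous acetylcholinesterase of SH-SY5Y neuroblastoma cells is measured in situ. After overnight attachment and 30 min compound exposure, cells receive acetylthiocholine and Thiolite Green; fluorescence is read after 40 min at room temperature.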

[4] = target: Acetylcholinesterase (Homo sapiens) (UniProt P22303); test: Acetylcholinesterase (AChE) small molecule antagonists: enzyme-based qHTS assay with human liver microsomes (AID 1347399); conditions: Potency: qHTS inhibition; outcome: qHTS inhibition; note: nearly all actives have a fitted effect of over 60% in size
Summary of the method: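 Recombinant human AChE (50 mU/mL in the enzyme mix) and human liver microsomes (0.25 mg/mL final) were preincubated with compound and NADPH (0.25 mg/mL final) for 30 min at 37 C. Acetylthiocholine/DTNB was then added; thiocholine was read colorimetrically after 10 min at room temperature.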
Potency is the fitted concentration of half-maximal effect.

Sequence of Acetylcholinesterase (Homo sapiens) (P22303 whole entry, looked up): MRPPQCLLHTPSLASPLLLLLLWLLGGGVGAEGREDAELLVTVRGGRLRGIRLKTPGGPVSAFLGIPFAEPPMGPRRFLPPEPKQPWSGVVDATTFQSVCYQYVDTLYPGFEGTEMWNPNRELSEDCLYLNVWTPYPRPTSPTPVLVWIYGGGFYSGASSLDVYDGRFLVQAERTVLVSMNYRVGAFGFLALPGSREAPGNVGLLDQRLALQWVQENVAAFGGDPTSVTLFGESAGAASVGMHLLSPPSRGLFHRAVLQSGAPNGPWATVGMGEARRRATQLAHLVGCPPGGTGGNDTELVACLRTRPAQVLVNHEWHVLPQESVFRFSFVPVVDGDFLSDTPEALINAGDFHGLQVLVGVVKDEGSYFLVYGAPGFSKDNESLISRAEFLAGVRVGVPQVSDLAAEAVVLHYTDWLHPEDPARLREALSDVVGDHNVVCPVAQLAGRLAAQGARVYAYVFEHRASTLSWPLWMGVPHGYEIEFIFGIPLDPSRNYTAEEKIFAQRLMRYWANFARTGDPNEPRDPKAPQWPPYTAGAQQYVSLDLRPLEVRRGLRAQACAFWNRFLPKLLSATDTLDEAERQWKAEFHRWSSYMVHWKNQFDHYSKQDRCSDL

What does the source list for `Cc1cccn2c(=O)c(-c3nnn[nH]3)cnc12`?
activity, negative = inhibition [1]: -0.311% [at 23.6 µM] (inactive); activity change, negative = inhibition [2]: -2.02% [at 23.6 µM] (inactive); activity change, negative = inhibition [3]: -17.5% [at 23.8 µM] (inactive); activity change, negative = inhibition [4]: -5.01% [at 23.6 µM] (inactive)

How did the Potency [1] turn out when `CCC(C)N(C)C(=O)c1cc2ccccc2c(-c2ccccc2Cl)n1` (stereo not drawn) was run?
The Potency was “inactive”.

What about the Potency [2] of the same compound?
The Potency was “inactive”.

And the Potency [3]?
Its Potency is “inactive”.

And the Potency [4]?
The Potency was “inactive”.

What does the source list for `CCCCCCCCCCCCN1CCOCC1`?
Potency [1]: inactive; Potency [2]: inactive; Potency [3]: inactive; Potency [4]: inactive

Which results are given for `CN1CCN(C2=Nc3ccccc3Sc3ccc(Cl)cc32)CC1`?
Potency [1]: inactive; Potency [2]: inactive; Potency [3]: inactive; Potency [4]: inactive

Which Potency [1] does the source give for `Cc1cnc(NS(=O)(=O)c2ccc(N)cc2)nc1` here?
Its Potency is “inactive”.

What about the Potency [2] of the same compound?
Its Potency is “inactive”.

What about the Potency [3] of the same compound?
The Potency was “inactive”.

What about the Potency [4] of the same compound?
The Potency was “inactive”.

With `O=C1OC[C@H](Cc2cccc(O)c2)[C@H]1Cc1cccc(O)c1` as the compound, how does the Potency [1] read?
Its Potency is “inactive”.

What about the Potency [2] of the same compound?
The Potency was “inactive”.

What about the Potency [3] of the same compound?
Its Potency is “inactive”.

What about the Potency [4] of the same compound?
The Potency was “inactive”.

For `COC(=O)c1cc(S(N)(=O)=O)ccc1OC`, which Potency [1] is on record?
Its Potency is “inactive”.

What about the Potency [2] of the same compound?
The Potency was “inactive”.

And the Potency [3]?
The Potency was “inactive”.

And the Potency [4]?
The Potency was “inactive”.

Which results are given for `NC[C@H]1O[C@H](O[C@H]2[C@H](O)[C@@H](O[C@H]3O[C@H](CO)[C@@H](O)[C@H](N)[C@H]3O)[C@H](N)C[C@@H]2N)[C@H](O)[C@@H](O)[C@@H]1O`?
activity, negative = inhibition [1]: -1.99% [at 10.5 µM] (inactive); activity change, negative = inhibition [2]: 0.413% [at 10.5 µM] (inactive); activity change, negative = inhibition [3]: 2.3% [at 10.5 µM] (inactive); activity change, negative = inhibition [4]: -5.67% [at 10.5 µM] (inactive)

What does the source list for `CC/C=C\CCOC(=O)c1ccccc1`?
Potency [1]: inactive; Potency [2]: inactive; Potency [3]: inactive; Potency [4]: inactive

`CCCCCCCCCCCCCCCS(=O)(=O)Oc1ccccc1` was tested. Which Potency [1] did it give?
The Potency was “inactive”.

And the Potency [2]?
Its Potency is “inactive”.

What about the Potency [3] of the same compound?
The Potency was “inactive”.

What about the Potency [4] of the same compound?
Its Potency is “inactive”.

With `COc1cc(OC)cc(OC)c1` as the compound, how does the Potency [1] read?
Its Potency is “inactive”.

What about the Potency [2] of the same compound?
The Potency was “inactive”.

And the Potency [3]?
The Potency was “inactive”.

And the Potency [4]?
The Potency was “inactive”.

How did the Potency [1] turn out when `CCCCCc1ccc(N)cc1` was run?
The Potency was “inactive”.

What about the Potency [2] of the same compound?
The Potency was “inactive”.

And the Potency [3]?
Its Potency is “inactive”.

And the Potency [4]?
Its Potency is “inactive”.

How did the Potency [1] turn out when `NC(=O)c1ccncc1` was run?
Its Potency is “inactive”.

What about the Potency [2] of the same compound?
Its Potency is “inactive”.

What about the Potency [3] of the same compound?
The Potency was “inactive”.

What about the Potency [4] of the same compound?
The Potency was “inactive”.

`O=C(O)c1cccnc1Nc1cccc(C(F)(F)F)c1` was tested. Which Potency [1] did it give?
The Potency was “inactive”.

And the Potency [2]?
Its Potency is “inactive”.

What about the Potency [3] of the same compound?
The Potency was “inactive”.

And the Potency [4]?
The Potency was “inactive”.

`CC1c2ccccc2CN1NC(=O)c1ccc(Cl)c(S(N)(=O)=O)c1` (stereo not drawn) was tested. Which Potency [1] did it give?
The Potency was “inactive”.

What about the Potency [2] of the same compound?
Its Potency is “inactive”.

And the Potency [3]?
The Potency was “inactive”.

And the Potency [4]?
Its Potency is “inactive”.

How did the Potency [1] turn out when `CC1=CC(=O)CC(C)(C)C1=O` was run?
Its Potency is “inactive”.

What about the Potency [2] of the same compound?
The Potency was “inactive”.

And the Potency [3]?
The Potency was “inactive”.

What about the Potency [4] of the same compound?
The Potency was “inactive”.

What does the source list for `C=CCOCC(O)CO` (stereo not drawn)?
Potency [1]: inactive; Potency [2]: inactive; Potency [3]: inactive; Potency [4]: inactive

What does the source list for `NCc1ccco1`?
Potency [1]: inactive; Potency [2]: inactive; Potency [3]: inactive; Potency [4]: inactive

`OC/C=C/CO` was tested. Which Potency [1] did it give?
Its Potency is 35.5 µM (active).

And the Potency [2]?
The Potency was “inactive”.

What about the Potency [3] of the same compound?
Its Potency is “inactive”.

And the Potency [4]?
Its Potency is “inactive”.

`C=C1CC[C@H]2C[C@@H]1C2(C)C` was tested. Which Potency [1] did it give?
The Potency was “inactive”.

What about the Potency [2] of the same compound?
Its Potency is “inactive”.

What about the Potency [3] of the same compound?
The Potency was “inactive”.

And the Potency [4]?
The Potency was “inactive”.

`Nc1cccc(S(=O)(=O)O)c1` was tested. Which Potency [1] did it give?
Its Potency is “inactive”.

What about the Potency [2] of the same compound?
Its Potency is “inactive”.

And the Potency [3]?
Its Potency is “inactive”.

What about the Potency [4] of the same compound?
The Potency was “inactive”.

With `COC(OC)(C(=O)c1ccccc1)c1ccccc1` as the compound, how does the Potency [1] read?
Its Potency is “inactive”.

What about the Potency [2] of the same compound?
The Potency was “inactive”.

What about the Potency [3] of the same compound?
The Potency was “inactive”.

And the Potency [4]?
The Potency was “inactive”.

`CNCCCC1c2ccccc2C=Cc2ccccc21` was tested. Which outcome [1] did it give?
The outcome was “inactive”.

And the outcome [2]?
The outcome was “inactive”.

And the outcome [3]?
The outcome was “inactive”.

And the outcome [4]?
The outcome was “inactive”.

For `O=C1OC(CN2CCOCC2)CN1/N=C/c1ccc([N+](=O)[O-])o1` (stereo not drawn), which Potency [1] is on record?
Its Potency is “inactive”.

And the Potency [2]?
Its Potency is “inactive”.

What about the Potency [3] of the same compound?
Its Potency is “inactive”.

What about the Potency [4] of the same compound?
The Potency was “inactive”.

What does the source list for `CCCCCCCCCOC(C)=O`?
Potency [1]: inactive; Potency [2]: inactive; Potency [3]: inactive; Potency [4]: inactive

For `C/C=C/C(=O)Oc1c(CCCCCC(C)C)cc([N+](=O)[O-])cc1[N+](=O)[O-]`, which Potency [1] is on record?
The Potency was “inactive”.

And the Potency [2]?
The Potency was 71 µM (active).

What about the Potency [3] of the same compound?
Its Potency is “inactive”.

What about the Potency [4] of the same compound?
Its Potency is “inactive”.

For `CCCCCOC(=O)CCCC`, which Potency [1] is on record?
Its Potency is “inactive”.

And the Potency [2]?
Its Potency is “inactive”.

And the Potency [3]?
The Potency was “inactive”.

What about the Potency [4] of the same compound?
The Potency was “inactive”.

Which Potency [1] does the source give for `N#CCc1ccccc1[N+](=O)[O-]` here?
Its Potency is “inactive”.

What about the Potency [2] of the same compound?
The Potency was “inactive”.

And the Potency [3]?
Its Potency is “inactive”.

And the Potency [4]?
Its Potency is “inactive”.

Which Potency [1] does the source give for `CCCCCCCCO[C@@H]1O[C@H](CO)[C@@H](O)[C@H](O)[C@H]1O` here?
Its Potency is “inactive”.

What about the Potency [2] of the same compound?
Its Potency is “inactive”.

What about the Potency [3] of the same compound?
The Potency was “inactive”.

What about the Potency [4] of the same compound?
The Potency was “inactive”.

Which Potency [1] does the source give for `O=C(N[C@H](CO)[C@H](O)c1ccc([N+](=O)[O-])cc1)C(Cl)Cl` here?
The Potency was “inactive”.

And the Potency [2]?
The Potency was “inactive”.

What about the Potency [3] of the same compound?
Its Potency is “inactive”.

And the Potency [4]?
The Potency was “inactive”.

For `CCCCCCCCN(C)CCCCCCCC`, which Potency [1] is on record?
The Potency was “inactive”.

What about the Potency [2] of the same compound?
Its Potency is “inactive”.

And the Potency [3]?
The Potency was “inactive”.

What about the Potency [4] of the same compound?
The Potency was “inactive”.

For `O=S(=O)(O)CCN1CCN(CCO)CC1`, which Potency [1] is on record?
The Potency was “inactive”.

And the Potency [2]?
The Potency was “inactive”.

What about the Potency [3] of the same compound?
The Potency was “inactive”.

What about the Potency [4] of the same compound?
Its Potency is “inactive”.

With `CC(C)=CCCC(C)CCOC(=O)C(C)C` (stereo not drawn) as the compound, how does the Potency [1] read?
Its Potency is “inactive”.

What about the Potency [2] of the same compound?
The Potency was “inactive”.

What about the Potency [3] of the same compound?
The Potency was “inactive”.

What about the Potency [4] of the same compound?
The Potency was “inactive”.

What does the source list for `Nc1ccnc(=O)[nH]1`?
Potency [1]: inactive; Potency [2]: inactive; Potency [3]: inactive; Potency [4]: inactive

Which results are given for `CCC(C)SSC(C)CC` (stereo not drawn)?
Potency [1]: inactive; Potency [2]: inactive; Potency [3]: inactive; Potency [4]: inactive

What does the source list for `CCCCCCCCCCCCC1CO1` (stereo not drawn)?
Potency [1]: inactive; Potency [2]: inactive; Potency [3]: inactive; Potency [4]: inactive

Which Potency [1] does the source give for `S=P(N1CC1)(N1CC1)N1CC1` here?
Its Potency is 66.7 µM (active).

And the Potency [2]?
Its Potency is 59.4 µM (active).

What about the Potency [3] of the same compound?
The Potency was 33.4 µM (active).

What about the Potency [4] of the same compound?
The Potency was 74.8 µM (active).

Source: PubChem BioAssay (Tox21)
